Experiment [1] concerns the target Protein phosphatase methylesterase 1 (Homo sapiens) (UniProt Q9Y570). Nature of the experiment: human PME-1 methylesterase inhibition confirmation – biochemical, fluorescence polarization, FP-Rh probe, triplicate (AID 2171).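 Also: 0% = enzyme with DMSO and 100% = wells lacking PME-1.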 The settings on record: recombinant PME-1, FP-Rh probe fluorescence polarization; at 5.9 µM; hits give high values.
Experiment [2] concerns the target Nuclear receptor coactivator 3 (Homo sapiens) (UniProt Q9Y6Q9). Kind of experiment: NCOA3 GAL4-fusion reporter inhibition – cell-based, luminescence, quadruplicate, confirmation (AID 588792;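 active = mean inhibition over 43.08%, the solvent-only control mean plus 3 SD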;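 also: 0% = DMSO treated cells and 100% = gossypol at 36 µM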). The settings on record: HEK293 GAL4-SRC3 luciferase reporter, at 3.6 µM, hits give high values.
Experiment [3] relates to transactivating tegument protein VP16 (Human herpesvirus 1), Gal4-VP16 luciferase reporter. Kind of experiment: repression of VP16-driven luciferase reporter – cell-based, luminescence, high throughput, counter-screen for SRC3 inhibitor project (AID 588794; in the data active = inhibition above about 30%). The settings on record: mammalian cells, at 3.6 µM, hits give high values.
Experiment [4] addresses Nuclear receptor coactivator 1 (Homo sapiens) (UniProt Q15788). Kind of experiment: NCOA1 GAL4-fusion reporter inhibition – cell-based, luminescence, quadruplicate, confirmation (AID 588820;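 active = mean inhibition above 46.68%, the untreated control wells mean plus 3 SD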;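 also: 0% = DMSO wells and 100% = gossypol 36 µM treated wells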). The settings on record: HEK293 GAL4-SRC1 luciferase reporter, at 3.6 µM, hits give high values. Background: Reporter assays use an easily measured gene product as a stand-in for the process of interest.

Experiment [5] in a line: repression of VP16-driven luciferase reporter – cell-based, luminescence, high throughput, counter-screen for SRC1 inhibitor project (AID 588824; in the data active = inhibition above about 25%). The settings on record: cell-based VP16 transactivation luciferase luminescence; at 3.6 µM; hits give high values.
Experiment [6] is described as follows: StAR promoter reporter inhibitors, counter-screen for LRH-1 inverse agonist project, cell-based, luminescence, high throughput (AID 651611; in the data active = inhibition above about 28%). The settings on record: StAR promoter luciferase reporter counterscreen, at 3.6 µM, hits give high values.
For experiment [7], the target named is Nuclear receptor subfamily 5 group A member 2 (Homo sapiens) (UniProt O00482). Nature of the experiment: NR5A2 activity suppression in reporter cells – cell-based, luminescence, confirmation (AID 651613; in the data active = inhibition above about 42%;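 also: HEK293T cells co-transfected with LRH-1 and StAR promoter luciferase reporter; 0% = vehicle wells and 100% = parental cells lacking receptor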). The settings on record: cell-based LRH-1 luciferase reporter, inverse agonism; at 3.6 µM; hits give high values.
Nuclear receptor subfamily 5 group A member 2 (Homo sapiens), sequence (O00482 whole entry, looked up): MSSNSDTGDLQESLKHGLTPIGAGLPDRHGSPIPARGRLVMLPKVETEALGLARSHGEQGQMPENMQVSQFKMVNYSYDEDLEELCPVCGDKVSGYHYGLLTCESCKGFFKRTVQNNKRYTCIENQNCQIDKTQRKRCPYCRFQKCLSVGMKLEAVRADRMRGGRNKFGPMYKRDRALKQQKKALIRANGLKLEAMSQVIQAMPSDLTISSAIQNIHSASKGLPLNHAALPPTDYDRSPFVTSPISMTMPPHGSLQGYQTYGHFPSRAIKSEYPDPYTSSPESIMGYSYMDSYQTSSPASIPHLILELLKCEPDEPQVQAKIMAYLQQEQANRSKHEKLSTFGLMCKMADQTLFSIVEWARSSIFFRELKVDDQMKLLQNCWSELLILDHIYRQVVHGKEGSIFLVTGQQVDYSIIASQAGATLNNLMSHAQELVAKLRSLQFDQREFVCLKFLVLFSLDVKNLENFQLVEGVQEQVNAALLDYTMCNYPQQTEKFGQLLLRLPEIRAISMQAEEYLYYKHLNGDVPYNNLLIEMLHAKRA
For experiment [8], the target named is Steroidogenic factor 1 (Homo sapiens) (UniProt Q13285). Nature of the experiment: inverse agonism at SF1 nuclear receptor – cell-based, luminescence, high throughput, counter-screen for LRH-1 inverse agonist project (AID 651614; in the data active = inhibition above about 44%;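 also: cells cotransfected with StAR promoter reporter and SF1 expression vector; 0% = vehicle on cells with receptor and 100% = vehicle on cells lacking receptor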). The settings on record: cell-based SF1 luciferase reporter, at 3.6 µM, hits give high values. For orientation: Counterscreens check selectivity or assay interference.
Steroidogenic factor 1 (Homo sapiens), sequence (Q13285 whole entry, looked up): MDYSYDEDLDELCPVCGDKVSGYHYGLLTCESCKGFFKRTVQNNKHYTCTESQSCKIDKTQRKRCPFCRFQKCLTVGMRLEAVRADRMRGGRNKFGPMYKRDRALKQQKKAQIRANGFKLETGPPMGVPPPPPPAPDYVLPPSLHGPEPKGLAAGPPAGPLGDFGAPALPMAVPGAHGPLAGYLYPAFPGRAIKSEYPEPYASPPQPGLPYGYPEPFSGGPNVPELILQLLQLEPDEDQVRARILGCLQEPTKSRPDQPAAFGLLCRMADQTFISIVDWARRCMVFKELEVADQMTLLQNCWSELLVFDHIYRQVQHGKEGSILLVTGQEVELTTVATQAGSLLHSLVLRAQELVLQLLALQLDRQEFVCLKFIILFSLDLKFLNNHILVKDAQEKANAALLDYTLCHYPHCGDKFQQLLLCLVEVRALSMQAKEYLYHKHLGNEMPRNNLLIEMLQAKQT

A short description of experiment [9]: compounds suppressing VP16-driven luciferase signal – cell-based, luminescence, high throughput, counter-screen for LRH-1 inverse agonist project (AID 651615; in the data active = inhibition above about 33%). The settings on record: Gal4-VP16 luciferase reporter cells, at 3.6 µM, hits give high values.
Experiment [10] concerns transactivating tegument protein VP16 (Human herpesvirus 1). Kind of experiment: compounds suppressing VP16-driven luciferase signal – cell-based, luminescence, single concentration, counter-screen for SRC2 inhibitor project (AID 652007; in the data active = inhibition above about 36%). The settings on record: cell-based VP16 transactivation luciferase reporter, at 8.9 µM, hits give high values.
The target in experiment [11] is Nuclear receptor coactivator 2 (Homo sapiens) (UniProt Q15596). Kind of experiment: inhibition of GAL4-SRC2 driven luciferase expression – cell-based, luminescence, HEK293, triplicate, confirmation (AID 652008;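 active = mean inhibition above 46.5%, the solvent-only control mean plus 3 SD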;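 also: 0% = DMSO-treated cells and 100% = Gossypol at 36 µM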). The settings on record: HEK293 GAL4-SRC2 luciferase reporter, at 8.9 µM, hits give high values.

Values without a mark were called inactive. Active and inactive are the calls of the source.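 The calls were made as follows, unless noted: active = inhibition above the hit cutoff set in the earlier primary screen (cut at about 27% in these data); inactive = the rest.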

Nuclear receptor coactivator 3 (Homo sapiens), sequence (Q9Y6Q9 whole entry, looked up, the tested form may be a part): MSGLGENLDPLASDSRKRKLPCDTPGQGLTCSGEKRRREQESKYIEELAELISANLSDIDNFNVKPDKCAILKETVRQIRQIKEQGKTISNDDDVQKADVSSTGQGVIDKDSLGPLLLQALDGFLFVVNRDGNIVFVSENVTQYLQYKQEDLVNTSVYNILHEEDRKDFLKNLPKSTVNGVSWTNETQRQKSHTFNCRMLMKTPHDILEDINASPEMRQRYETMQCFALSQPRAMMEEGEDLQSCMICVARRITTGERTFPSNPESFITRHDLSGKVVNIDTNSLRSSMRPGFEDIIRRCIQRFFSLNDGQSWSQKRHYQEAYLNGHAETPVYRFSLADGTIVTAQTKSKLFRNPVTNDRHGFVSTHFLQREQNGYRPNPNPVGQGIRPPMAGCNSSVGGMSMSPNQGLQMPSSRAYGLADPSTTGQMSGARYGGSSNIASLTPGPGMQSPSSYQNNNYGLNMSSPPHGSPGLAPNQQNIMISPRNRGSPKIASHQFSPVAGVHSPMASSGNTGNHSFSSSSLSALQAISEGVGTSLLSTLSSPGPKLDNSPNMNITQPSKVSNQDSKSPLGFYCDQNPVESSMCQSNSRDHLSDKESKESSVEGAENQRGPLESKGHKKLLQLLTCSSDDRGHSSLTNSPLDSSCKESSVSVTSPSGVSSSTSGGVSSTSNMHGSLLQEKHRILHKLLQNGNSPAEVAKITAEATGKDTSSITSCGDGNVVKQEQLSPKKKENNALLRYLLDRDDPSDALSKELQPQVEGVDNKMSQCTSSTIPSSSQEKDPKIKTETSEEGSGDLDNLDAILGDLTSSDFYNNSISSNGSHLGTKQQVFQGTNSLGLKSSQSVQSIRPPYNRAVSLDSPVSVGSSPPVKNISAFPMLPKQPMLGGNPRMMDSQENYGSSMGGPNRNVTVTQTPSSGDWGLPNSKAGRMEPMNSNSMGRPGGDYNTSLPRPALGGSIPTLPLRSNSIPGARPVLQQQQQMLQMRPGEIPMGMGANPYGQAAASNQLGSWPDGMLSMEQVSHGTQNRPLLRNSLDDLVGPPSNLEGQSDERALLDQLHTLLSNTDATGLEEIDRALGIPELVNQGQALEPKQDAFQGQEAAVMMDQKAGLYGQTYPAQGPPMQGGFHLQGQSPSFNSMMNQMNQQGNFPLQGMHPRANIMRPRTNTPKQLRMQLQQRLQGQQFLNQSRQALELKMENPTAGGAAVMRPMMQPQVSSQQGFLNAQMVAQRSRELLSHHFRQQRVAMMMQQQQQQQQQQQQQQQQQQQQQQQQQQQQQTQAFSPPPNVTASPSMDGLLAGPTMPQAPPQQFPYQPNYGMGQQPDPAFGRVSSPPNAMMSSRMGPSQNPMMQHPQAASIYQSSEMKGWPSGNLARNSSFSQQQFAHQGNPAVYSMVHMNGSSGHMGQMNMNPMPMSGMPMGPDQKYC
Protein phosphatase methylesterase 1 (Homo sapiens), sequence (Q9Y570 whole entry, looked up, the tested form may be a part): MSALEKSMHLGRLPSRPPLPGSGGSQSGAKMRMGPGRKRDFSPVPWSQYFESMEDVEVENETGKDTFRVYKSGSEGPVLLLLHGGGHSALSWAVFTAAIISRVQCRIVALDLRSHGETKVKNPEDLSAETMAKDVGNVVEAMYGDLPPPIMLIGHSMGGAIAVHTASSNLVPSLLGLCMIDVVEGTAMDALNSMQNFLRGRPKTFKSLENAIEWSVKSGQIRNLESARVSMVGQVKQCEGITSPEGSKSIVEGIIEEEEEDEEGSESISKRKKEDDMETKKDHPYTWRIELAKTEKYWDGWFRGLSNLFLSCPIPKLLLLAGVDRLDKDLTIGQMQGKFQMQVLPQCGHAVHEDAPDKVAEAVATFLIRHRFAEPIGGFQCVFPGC
Nuclear receptor coactivator 1 (Homo sapiens), sequence (Q15788 whole entry, looked up, the tested form may be a part): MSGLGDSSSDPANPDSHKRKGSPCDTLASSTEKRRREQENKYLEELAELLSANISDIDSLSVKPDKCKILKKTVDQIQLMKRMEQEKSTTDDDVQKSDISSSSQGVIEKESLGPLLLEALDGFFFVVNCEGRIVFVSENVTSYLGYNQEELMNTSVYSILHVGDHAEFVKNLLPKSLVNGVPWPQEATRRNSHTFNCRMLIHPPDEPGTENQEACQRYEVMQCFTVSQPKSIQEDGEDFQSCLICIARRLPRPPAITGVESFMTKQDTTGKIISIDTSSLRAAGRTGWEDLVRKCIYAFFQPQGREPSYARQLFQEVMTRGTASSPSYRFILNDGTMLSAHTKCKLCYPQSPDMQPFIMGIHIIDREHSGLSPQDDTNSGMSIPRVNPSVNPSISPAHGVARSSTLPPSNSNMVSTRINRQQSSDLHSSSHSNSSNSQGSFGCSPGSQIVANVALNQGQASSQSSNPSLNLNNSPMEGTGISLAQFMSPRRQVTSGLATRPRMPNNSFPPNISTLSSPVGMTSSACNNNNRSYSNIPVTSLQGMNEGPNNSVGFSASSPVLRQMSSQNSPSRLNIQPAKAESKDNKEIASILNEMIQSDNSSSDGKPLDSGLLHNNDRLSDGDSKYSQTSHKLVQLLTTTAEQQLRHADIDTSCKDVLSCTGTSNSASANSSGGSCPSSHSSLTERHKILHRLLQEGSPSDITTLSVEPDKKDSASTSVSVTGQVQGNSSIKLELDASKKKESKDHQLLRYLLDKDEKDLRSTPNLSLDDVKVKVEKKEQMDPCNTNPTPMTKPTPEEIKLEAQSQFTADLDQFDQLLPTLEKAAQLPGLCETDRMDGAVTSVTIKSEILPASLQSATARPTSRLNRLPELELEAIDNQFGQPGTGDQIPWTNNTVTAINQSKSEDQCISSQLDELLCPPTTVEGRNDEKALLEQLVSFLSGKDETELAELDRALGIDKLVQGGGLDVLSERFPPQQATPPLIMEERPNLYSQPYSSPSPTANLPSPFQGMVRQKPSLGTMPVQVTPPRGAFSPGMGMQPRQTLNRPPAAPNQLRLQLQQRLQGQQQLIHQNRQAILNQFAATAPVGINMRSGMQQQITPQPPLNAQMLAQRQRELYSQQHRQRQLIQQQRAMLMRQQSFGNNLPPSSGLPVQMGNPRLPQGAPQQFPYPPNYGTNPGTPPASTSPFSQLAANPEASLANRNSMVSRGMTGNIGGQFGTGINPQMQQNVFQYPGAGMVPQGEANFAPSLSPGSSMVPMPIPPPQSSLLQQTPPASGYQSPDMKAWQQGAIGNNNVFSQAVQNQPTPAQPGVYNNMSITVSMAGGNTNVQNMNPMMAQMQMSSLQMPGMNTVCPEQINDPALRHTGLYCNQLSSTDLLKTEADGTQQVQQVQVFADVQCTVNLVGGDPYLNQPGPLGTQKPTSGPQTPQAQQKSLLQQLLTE

A word on the inhibition: it is the drop in the measured response relative to a control, in per cent. As to `O=c1c2ccccc2nc(N/N=C/c2c(O)ccc3ccccc23)n1O`, the inhibition in experiment [1] is 43.9% (active); in [2], 55.4% (active); in [3], 78.8% (active); in [4] it was 20.9%; in experiment [5], 76.4% (active); in [6] it was 81.4% (active). The inhibition was 101% (active) in experiment [7], 90.2% (active) in experiment [8] and 78.3% (active) in experiment [9].
Consider `COc1ccc(OC)c2[nH]c(C(=O)N/N=C/c3ccccc3O)cc12`, for which the figures for the inhibition in experiment [1], in experiment [2] and in [3] were -0.45%, 30.1% and 39.2% (active), respectively.
Turning to `Cc1cc([N+](=O)[O-])ccc1-c1ccc(C2Nc3ccccc3C(=O)N2O)o1` (stereo not given), the inhibition was 25% in experiment [1], 23.6% in experiment [2] and 1.31% in experiment [3].
`Oc1ccccc1N=Nc1nc(-c2ccccc2)c(-c2ccccc2)[nH]1`: the inhibition in [1] is -3.97%; in experiment [2], 81.4% (active); in experiment [3], 76.4% (active); in experiment [4] it was 76.5% (active); in experiment [5] it was 71% (active); in [6], 86.9% (active). For the same compound, the results for the inhibition in experiment [7], in [8] and in [9] were 98.3% (active), 84% (active) and 65.3% (active), respectively.
For the compound `CCC(=O)Nc1nc(C)c(-c2csc(Nc3cccc(O)c3)n2)s1`, the figures for the inhibition in [1], in experiment [2] and in [3] were 20%, 16.5% and 47.6% (active), respectively.
Take `COC(=O)c1cc(C)nc2c1C(=O)C(=O)C=C2N1CCOCC1`: the inhibition in experiment [1] is 40% (active); in experiment [2], 69.5% (active); in experiment [3], 54.7% (active); in experiment [4] it was -43.5%; in experiment [5], 52.3% (active); in [10] it was 54.2% (active). Further, the inhibition in experiment [11] was 99.2% (active).
Regarding `COc1ccc(O)c(/C=N/NC(=S)Nc2cccc(S(=O)(=O)N(C)C)c2)c1`, the inhibition in experiment [1] is 25.4%; in experiment [2] it was 24.6%; in experiment [3], 26.2%.
Turning to `COc1ccc(/C=N/NC(=S)Nc2ccccc2[N+](=O)[O-])cc1O`, the inhibition was 43.4% (active) in experiment [1]; -21.4% in [2]; -47% in [3]; -91.8% in experiment [4]; -70% in [5].
Turning to `O=C1C(Nc2ccccc2)=C/C(=N/S(=O)(=O)c2cccs2)c2ccccc21`, the inhibition in experiment [1] was 35.5% (active); in experiment [2], 79.7% (active); in experiment [3], 59.4% (active); in experiment [4], 44.6%; in [5] it was 75.7% (active).
Take `Nc1ccc2c(c1)C(=O)C(=O)c1ccccc1-2`: the inhibition in experiment [1] was 36.4% (active); in experiment [2] it was 96.7% (active); in [3] it was 95.3% (active); in experiment [4] it was 87% (active); in experiment [5] it was 93% (active); in [6], 98.5% (active). Besides, the inhibition in experiment [7] is 110% (active); in [8] it was 98.9% (active); in experiment [9], 99.1% (active); in experiment [10], 97% (active); in experiment [11] it was 98.8% (active).
For the compound `COc1ccc(S(=O)(=O)/N=C2\C=C(Nc3ccc(O)cc3)C(=O)c3ccccc32)cc1`, the inhibition in experiment [1] is 63.2% (active); in [2] it was 94.1% (active); in experiment [3] it was 92.8% (active); in [4] it was 85% (active); in experiment [5], 90.8% (active); in experiment [6], 92% (active). Further, the inhibition is 107% (active) in [7]; 96.7% (active) in experiment [8]; 97.2% (active) in experiment [9]; 67% (active) in experiment [10]; 73% (active) in experiment [11].
As to `Oc1ccccc1-c1nc2c3ccccc3c3ccccc3c2[nH]1`, in [1], the inhibition is 21.4%.
With `Cc1cc(N)ccc1-n1c(C)ccc1C`, the inhibition in experiment [1] was 6.22%.
On the same count and under the same terms, in the case of `CC(=O)NC(c1cccs1)c1cc([N+](=O)[O-])c2cccnc2c1O` (stereo not given) it was 12%.
The same measure, in the same setting: in the case of `CCCCN(CCCC)CCNC(=O)c1cn(CC)c2ccc(S(=O)(=O)N3CCc4ccccc4C3)cc2c1=O` it was 48.8% (active).
For the compound `Cc1cc(N)ccc1N1CCCC1`, the inhibition in experiment [1] is 7.13%.
Take `COc1ccc(-c2csc(NC(=O)c3ccccc3NS(=O)(=O)c3ccc(F)c(F)c3)n2)cc1`: the inhibition in experiment [1] is -5.29%; in experiment [2], 69.3% (active); in experiment [3], 71.4% (active); in experiment [4], 55% (active); in [5] it was 81.9% (active).
On to `CCc1cccc2cc3c(N)c(C(=O)Nc4ccc(S(=O)(=O)N5CCCC5)cc4)sc3nc12`, for which the inhibition in experiment [1] was -1.66%.
